# Measured values: paper PMC7862700, “An all-to-all approach to the identification of sequence-specific readers for epigenetic DNA modifications on cytosine”
# Assays:
# Assay in all cases: DAPPL (digital affinity profiling via proximity ligation, sequencing); 10 mM Tris-HCl pH 7.5, 50 mM NaCl, 1 mM DTT, 4% glycerol, room temperature, 30 min; GST-TFs on glutathione beads, 16-mer random dsDNA library, 0.1% formaldehyde crosslink after washing; high values mean tight binding
# Settings in all cases: protein: recombinant; tags: N-terminal GST; dsDNA, one strand shown
# FLI1 = target: T1, FLI1 (Homo sapiens, UniProt Q01543 1-452)
# T1 sequence: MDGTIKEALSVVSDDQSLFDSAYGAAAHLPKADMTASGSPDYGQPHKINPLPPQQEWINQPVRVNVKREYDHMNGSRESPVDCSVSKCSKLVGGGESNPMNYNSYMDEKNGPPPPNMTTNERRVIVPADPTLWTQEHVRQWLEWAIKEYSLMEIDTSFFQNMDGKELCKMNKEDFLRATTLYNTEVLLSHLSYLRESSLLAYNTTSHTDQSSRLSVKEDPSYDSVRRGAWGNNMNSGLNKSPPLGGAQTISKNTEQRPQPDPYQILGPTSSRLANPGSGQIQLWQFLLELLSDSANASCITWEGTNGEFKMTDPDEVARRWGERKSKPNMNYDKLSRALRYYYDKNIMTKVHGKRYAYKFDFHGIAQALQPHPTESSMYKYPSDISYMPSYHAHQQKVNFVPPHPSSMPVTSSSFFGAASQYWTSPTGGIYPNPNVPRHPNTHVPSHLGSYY
# Procedure, shortened: (§1)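 Binding signal is each hexamer's read frequency for a factor divided by its frequency in the tag-only sample. The factors were GST-fused human transcription factors from yeast, captured on glutathione beads, DNA-barcoded and pooled with that sample. Pools were incubated with 200 nmole of a random double-stranded 16-mer DNA library in Tris/NaCl/DTT/glycerol buffer at room temperature for 30 min, then washed, crosslinked with 0.1% formaldehyde, proximity-ligated with BsaI/T4 ligase (1 h, 37 °C), PCR-amplified and sequenced on an Illumina NextSeq500.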
# ELK1 = target: T2, ELK1 (Homo sapiens, UniProt P19419 1-428)
# T2 sequence: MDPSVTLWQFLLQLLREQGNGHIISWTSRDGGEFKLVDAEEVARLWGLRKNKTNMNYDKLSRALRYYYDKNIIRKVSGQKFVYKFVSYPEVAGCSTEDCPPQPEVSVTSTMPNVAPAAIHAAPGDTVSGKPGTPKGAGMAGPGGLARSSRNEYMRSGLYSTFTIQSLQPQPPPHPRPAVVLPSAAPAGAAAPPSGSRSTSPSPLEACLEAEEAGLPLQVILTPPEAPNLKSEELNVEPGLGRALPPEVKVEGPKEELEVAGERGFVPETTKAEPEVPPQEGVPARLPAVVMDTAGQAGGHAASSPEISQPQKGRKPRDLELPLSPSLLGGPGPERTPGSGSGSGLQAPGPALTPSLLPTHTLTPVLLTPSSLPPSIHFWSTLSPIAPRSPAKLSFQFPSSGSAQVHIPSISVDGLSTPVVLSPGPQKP
# Procedure, shortened: as §1
# GABPA = target: T3, GABPA (Homo sapiens, UniProt Q06546 1-454)
# T3 sequence: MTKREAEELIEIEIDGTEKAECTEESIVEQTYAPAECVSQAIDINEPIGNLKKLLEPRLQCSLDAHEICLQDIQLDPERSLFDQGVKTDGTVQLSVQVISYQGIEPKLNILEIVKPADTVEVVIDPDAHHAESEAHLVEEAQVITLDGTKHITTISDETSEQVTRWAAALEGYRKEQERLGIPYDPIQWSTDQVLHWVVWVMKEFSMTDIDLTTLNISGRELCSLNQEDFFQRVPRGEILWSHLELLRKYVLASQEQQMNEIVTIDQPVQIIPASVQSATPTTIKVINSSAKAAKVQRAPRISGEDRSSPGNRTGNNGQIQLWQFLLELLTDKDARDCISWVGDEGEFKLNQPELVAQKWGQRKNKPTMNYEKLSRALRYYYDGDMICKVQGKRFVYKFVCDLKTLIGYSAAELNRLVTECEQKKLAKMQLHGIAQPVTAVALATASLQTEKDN
# Procedure, shortened: as §1
# ERG = target: T4, ERG (Homo sapiens, UniProt P11308 1-479)
# T4 sequence: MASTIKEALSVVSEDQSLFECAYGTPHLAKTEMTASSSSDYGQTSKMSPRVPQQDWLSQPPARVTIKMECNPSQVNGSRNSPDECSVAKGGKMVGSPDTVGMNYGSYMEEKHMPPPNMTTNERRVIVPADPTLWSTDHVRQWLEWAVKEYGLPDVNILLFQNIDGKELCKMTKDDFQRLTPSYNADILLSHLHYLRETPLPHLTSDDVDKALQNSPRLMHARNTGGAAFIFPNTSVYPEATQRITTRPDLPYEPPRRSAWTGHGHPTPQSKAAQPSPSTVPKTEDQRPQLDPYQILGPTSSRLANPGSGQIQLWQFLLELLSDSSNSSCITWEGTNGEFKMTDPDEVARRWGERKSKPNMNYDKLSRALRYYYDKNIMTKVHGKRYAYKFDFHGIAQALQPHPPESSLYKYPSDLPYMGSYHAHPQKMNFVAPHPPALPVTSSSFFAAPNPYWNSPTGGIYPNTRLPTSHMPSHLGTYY
# Procedure, shortened: as §1
# ELF1 = ELF1 (Homo sapiens, UniProt P32519 1-619)
# Sequence of ELF1 (P32519 whole entry): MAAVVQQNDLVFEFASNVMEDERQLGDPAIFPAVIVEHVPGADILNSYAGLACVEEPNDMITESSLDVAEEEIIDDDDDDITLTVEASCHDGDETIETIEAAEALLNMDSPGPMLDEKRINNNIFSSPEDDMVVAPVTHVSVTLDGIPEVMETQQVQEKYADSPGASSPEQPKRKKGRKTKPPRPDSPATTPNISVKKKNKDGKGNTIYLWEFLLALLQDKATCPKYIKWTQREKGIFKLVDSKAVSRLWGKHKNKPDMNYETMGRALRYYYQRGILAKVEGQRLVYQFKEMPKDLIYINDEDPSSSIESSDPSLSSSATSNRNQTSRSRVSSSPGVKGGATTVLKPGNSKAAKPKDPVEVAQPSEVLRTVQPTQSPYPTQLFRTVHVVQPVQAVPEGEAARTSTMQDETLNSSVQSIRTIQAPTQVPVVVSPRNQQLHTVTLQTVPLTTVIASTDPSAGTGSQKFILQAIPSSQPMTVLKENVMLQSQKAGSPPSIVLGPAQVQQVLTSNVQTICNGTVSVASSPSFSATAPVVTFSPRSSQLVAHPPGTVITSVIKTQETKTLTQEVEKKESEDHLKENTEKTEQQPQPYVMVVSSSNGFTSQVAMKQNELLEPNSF
# Procedure, shortened: as §1
# EHF = target: T5, EHF (Homo sapiens, UniProt Q9NZC4 1-300)
# T5 sequence: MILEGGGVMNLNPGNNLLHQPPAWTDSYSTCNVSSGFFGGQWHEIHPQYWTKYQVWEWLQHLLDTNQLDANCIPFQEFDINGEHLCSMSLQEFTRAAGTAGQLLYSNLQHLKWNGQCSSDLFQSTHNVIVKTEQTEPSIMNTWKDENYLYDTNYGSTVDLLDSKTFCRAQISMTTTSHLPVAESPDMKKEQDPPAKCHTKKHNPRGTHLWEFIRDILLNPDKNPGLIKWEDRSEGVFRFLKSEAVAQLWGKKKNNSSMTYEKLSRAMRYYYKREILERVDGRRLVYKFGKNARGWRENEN
# Procedure, shortened: as §1
# SPI1 = SPI1 (Homo sapiens, UniProt P17947 1-270)
# Procedure, shortened: as §1
# SPIB = SPIB (Homo sapiens, UniProt Q01892 1-262)
# Sequence of SPIB (Q01892 whole entry): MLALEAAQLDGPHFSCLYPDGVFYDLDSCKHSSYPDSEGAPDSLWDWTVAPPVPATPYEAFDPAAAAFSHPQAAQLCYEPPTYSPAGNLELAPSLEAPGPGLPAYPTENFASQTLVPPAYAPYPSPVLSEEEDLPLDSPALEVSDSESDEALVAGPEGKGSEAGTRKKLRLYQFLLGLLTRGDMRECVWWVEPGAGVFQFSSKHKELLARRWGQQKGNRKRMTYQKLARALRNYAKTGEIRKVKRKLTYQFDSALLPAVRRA
# Procedure, shortened: as §1
# ELK3 = target: T6, ELK3 (Homo sapiens, UniProt P41970 1-407)
# T6 sequence: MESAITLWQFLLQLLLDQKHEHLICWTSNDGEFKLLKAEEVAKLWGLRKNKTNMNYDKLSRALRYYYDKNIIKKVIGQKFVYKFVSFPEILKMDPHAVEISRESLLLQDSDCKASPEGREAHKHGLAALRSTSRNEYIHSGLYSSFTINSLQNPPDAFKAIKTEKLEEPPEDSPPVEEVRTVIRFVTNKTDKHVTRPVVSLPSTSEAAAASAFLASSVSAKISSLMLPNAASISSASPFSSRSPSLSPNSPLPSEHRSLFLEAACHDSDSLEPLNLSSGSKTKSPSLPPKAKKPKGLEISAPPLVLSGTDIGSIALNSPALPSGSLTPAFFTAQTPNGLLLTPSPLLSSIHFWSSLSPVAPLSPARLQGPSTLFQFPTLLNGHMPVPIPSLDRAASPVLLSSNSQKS
# Procedure, shortened: as §1
Sequence,binding signal (FLI1),binding signal (ELK1),binding signal (GABPA),binding signal (ERG),binding signal (ELF1),binding signal (EHF),binding signal (SPI1),binding signal (SPIB),binding signal (ELK3)
TTTCAG,"1.36 fold enrichment (6-mer frequency, TF over GST control)","1.19 fold enrichment (6-mer frequency, TF over GST control)","1.34 fold enrichment (6-mer frequency, TF over GST control)","1.3 fold enrichment (6-mer frequency, TF over GST control)","1.31 fold enrichment (6-mer frequency, TF over GST control)","1.34 fold enrichment (6-mer frequency, TF over GST control)","1.35 fold enrichment (6-mer frequency, TF over GST control)","1.24 fold enrichment (6-mer frequency, TF over GST control)","1.23 fold enrichment (6-mer frequency, TF over GST control)"
AAAACA,"1.35 fold enrichment (6-mer frequency, TF over GST control)","1.22 fold enrichment (6-mer frequency, TF over GST control)","1.35 fold enrichment (6-mer frequency, TF over GST control)","1.34 fold enrichment (6-mer frequency, TF over GST control)","1.31 fold enrichment (6-mer frequency, TF over GST control)","1.31 fold enrichment (6-mer frequency, TF over GST control)","1.36 fold enrichment (6-mer frequency, TF over GST control)","1.24 fold enrichment (6-mer frequency, TF over GST control)","1.28 fold enrichment (6-mer frequency, TF over GST control)"
GTTTCG,"1.28 fold enrichment (6-mer frequency, TF over GST control)","1.22 fold enrichment (6-mer frequency, TF over GST control)","1.22 fold enrichment (6-mer frequency, TF over GST control)","1.25 fold enrichment (6-mer frequency, TF over GST control)","1.27 fold enrichment (6-mer frequency, TF over GST control)","1.33 fold enrichment (6-mer frequency, TF over GST control)","1.25 fold enrichment (6-mer frequency, TF over GST control)","1.23 fold enrichment (6-mer frequency, TF over GST control)","1.15 fold enrichment (6-mer frequency, TF over GST control)"
ATGCTC,"1.43 fold enrichment (6-mer frequency, TF over GST control)","1.31 fold enrichment (6-mer frequency, TF over GST control)","1.36 fold enrichment (6-mer frequency, TF over GST control)","1.34 fold enrichment (6-mer frequency, TF over GST control)","1.36 fold enrichment (6-mer frequency, TF over GST control)","1.34 fold enrichment (6-mer frequency, TF over GST control)","1.41 fold enrichment (6-mer frequency, TF over GST control)","1.35 fold enrichment (6-mer frequency, TF over GST control)","1.27 fold enrichment (6-mer frequency, TF over GST control)"
CTCCAC,"1.56 fold enrichment (6-mer frequency, TF over GST control)","1.41 fold enrichment (6-mer frequency, TF over GST control)","1.46 fold enrichment (6-mer frequency, TF over GST control)","1.37 fold enrichment (6-mer frequency, TF over GST control)","1.38 fold enrichment (6-mer frequency, TF over GST control)","1.32 fold enrichment (6-mer frequency, TF over GST control)","1.55 fold enrichment (6-mer frequency, TF over GST control)","1.32 fold enrichment (6-mer frequency, TF over GST control)","1.54 fold enrichment (6-mer frequency, TF over GST control)"
TTCTAT,"1.4 fold enrichment (6-mer frequency, TF over GST control)","1.49 fold enrichment (6-mer frequency, TF over GST control)","1.31 fold enrichment (6-mer frequency, TF over GST control)","1.26 fold enrichment (6-mer frequency, TF over GST control)","1.46 fold enrichment (6-mer frequency, TF over GST control)","1.42 fold enrichment (6-mer frequency, TF over GST control)","1.36 fold enrichment (6-mer frequency, TF over GST control)","1.41 fold enrichment (6-mer frequency, TF over GST control)","1.35 fold enrichment (6-mer frequency, TF over GST control)"
CCCGAA,"1.44 fold enrichment (6-mer frequency, TF over GST control)","1.26 fold enrichment (6-mer frequency, TF over GST control)","1.51 fold enrichment (6-mer frequency, TF over GST control)","1.18 fold enrichment (6-mer frequency, TF over GST control)","1.39 fold enrichment (6-mer frequency, TF over GST control)","1.3 fold enrichment (6-mer frequency, TF over GST control)","1.36 fold enrichment (6-mer frequency, TF over GST control)","1.27 fold enrichment (6-mer frequency, TF over GST control)","1.2 fold enrichment (6-mer frequency, TF over GST control)"
TGCGAT,"1.12 fold enrichment (6-mer frequency, TF over GST control)","1.12 fold enrichment (6-mer frequency, TF over GST control)","1.28 fold enrichment (6-mer frequency, TF over GST control)","1.18 fold enrichment (6-mer frequency, TF over GST control)","1.16 fold enrichment (6-mer frequency, TF over GST control)","1.19 fold enrichment (6-mer frequency, TF over GST control)","1.2 fold enrichment (6-mer frequency, TF over GST control)","1.08 fold enrichment (6-mer frequency, TF over GST control)","1.31 fold enrichment (6-mer frequency, TF over GST control)"
